Results on 21 compounds are retold here after PubChem BioAssay (EPA / NIEHS).

A word on the AC50: it is the concentration at which the activity in the assay is half-maximal.

Results filed as inconclusive are left out. The source made the active and inactive calls. The calls were made as follows: active = hit-call score of the fitted dose curve at least 0.9, where 1 is the maximum; inconclusive = response in the unintended direction; inactive = score below 0.9.

Sequence of Nucleoli Translocation, AR (gene 367) (P10275 whole entry, looked up): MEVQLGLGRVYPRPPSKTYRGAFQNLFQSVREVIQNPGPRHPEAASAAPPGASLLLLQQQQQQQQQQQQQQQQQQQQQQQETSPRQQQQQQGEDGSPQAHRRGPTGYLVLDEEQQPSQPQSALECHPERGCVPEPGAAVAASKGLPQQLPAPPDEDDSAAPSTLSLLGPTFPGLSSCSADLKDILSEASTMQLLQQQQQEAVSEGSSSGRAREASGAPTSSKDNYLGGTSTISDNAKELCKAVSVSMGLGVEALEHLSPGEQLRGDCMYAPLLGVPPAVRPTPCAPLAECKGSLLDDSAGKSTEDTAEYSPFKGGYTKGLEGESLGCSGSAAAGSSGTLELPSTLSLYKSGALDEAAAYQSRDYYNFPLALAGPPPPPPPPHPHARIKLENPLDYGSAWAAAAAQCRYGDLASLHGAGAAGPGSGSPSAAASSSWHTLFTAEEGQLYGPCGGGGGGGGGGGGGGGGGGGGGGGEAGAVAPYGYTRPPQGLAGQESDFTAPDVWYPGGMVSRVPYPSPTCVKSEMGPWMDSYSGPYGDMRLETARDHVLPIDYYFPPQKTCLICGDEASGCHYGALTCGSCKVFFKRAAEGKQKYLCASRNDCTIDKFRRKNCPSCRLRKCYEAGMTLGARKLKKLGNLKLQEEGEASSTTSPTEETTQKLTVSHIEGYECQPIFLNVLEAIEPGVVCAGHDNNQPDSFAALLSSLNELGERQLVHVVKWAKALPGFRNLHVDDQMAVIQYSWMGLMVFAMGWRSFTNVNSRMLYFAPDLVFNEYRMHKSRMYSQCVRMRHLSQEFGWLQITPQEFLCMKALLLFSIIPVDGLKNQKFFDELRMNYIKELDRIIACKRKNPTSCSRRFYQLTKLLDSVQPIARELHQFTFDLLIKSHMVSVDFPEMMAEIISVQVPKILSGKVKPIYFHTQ

The assay deals with Nucleoli Translocation, AR (gene 367) (UniProt P10275). Kind of assay: UPITT_HCI_U2OS_AR_TIF2_Nucleoli_Antagonist: University of Pittsburgh U2OS Androgen Receptor-Transcriptional Intermediary Factor 2 (AR-TIF2) Antagonism High Content Imaging Assay for Nucleoli Translocation (AID 2283997). An outline of the steps:
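U2OS cells co-expressing red-fluorescent-tagged human AR and green-fluorescent-tagged TIF2, imaged by high-content microscopy for nucleolar red fluorescence. Antagonist mode against DHT; primary screen at 20 uM final (0.2% DMSO).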
`O=C(Nc1ccc(Cl)cc1)Nc1ccc(Cl)c(Cl)c1`: the AC50 is 5.24 µM (active).

For `COc1cc(C(=O)NC2CCN(C)CC2)ccc1Nc1ncc2c(n1)N(C1CCCC1)CC(F)(F)C(=O)N2C`, the compound was classed as inactive.

On to `CCCCOC(=O)c1ccc(O)cc1`, for which the result was inactive.

Regarding `Cc1c2ccccc2c(C)c2c1ccc1ccccc12`, the AC50 was 50 µM (active).

Take `COCC(C)OCC(C)OCC(C)O` (stereo unspecified): the outcome was inactive.

On to `O=C(O)Cn1c(=O)n(Cc2ccc(Br)cc2F)c(=O)c2ccc(Cl)cc21`, for which the call was inactive.

For the compound `Oc1ccc2ccccc2c1`, the result was inactive.

For the compound `NCc1cccc(C2CCN(C(=O)c3ccc(C#Cc4ccccc4F)o3)CC2)c1`, the AC50 is 72.7 µM (active).

For the compound `O=C(O)c1ccccc1C(=O)OCc1ccccc1`, the call was inactive.

Consider `O=c1c(-c2ccc(O)cc2)coc2cc(O)cc(O)c12`, for which the call was inactive.

Take `CN(C[C@@H](CC[N+]12CCC(C3CCCCC3)(CC1)CC2)c1ccc(Cl)c(Cl)c1)C(=O)c1cc(C(F)(F)F)cc(C(F)(F)F)c1`: the AC50 is 50 µM (active).

For the compound `OCCO`, the compound was called inactive.

`CN(C)c1ccc(C(=C2C=CC(=[N+](C)C)C=C2)c2ccc(N(C)C)cc2)cc1`: the AC50 was 0.262 µM (active).

As for `CCN(Cc1cccnc1)C(=O)c1cccc(Cl)c1[C@]1(C)C(=O)N(Cc2ccc(OC)cc2OC)c2ccc(Cl)cc21`, the compound was called inactive.

For the compound `Cc1cc(F)ccc1-c1cc(N2CC[C@@H](O)[C@H]2CO)ncc1N(C)C(=O)C(C)(C)c1cc(C(F)(F)F)cc(C(F)(F)F)c1`, the call was inactive.

As to `CCCCCCCCCC(=O)O`, the outcome was inactive.

On to `Cc1ccc(C(C)C)cc1`, for which the outcome was inactive.

For `CCCC(=O)OCCC(C)C`, the result was inactive.

`Cc1occc1C(=O)Nc1ccc(C(=O)N2CCC(F)(F)/C(=C\C(=O)N3CCC(N4CCCCC4)CC3)c3ccccc32)cc1`: the compound was called inactive.

For the compound `CCCCCCCCN(C)CCCCCCCC`, the call was inactive.

In the case of `NC(=O)c1nc(-c2cccc(-c3cc(F)ccc3OCC(F)(F)C(F)(F)F)c2)n[nH]1`, the result was inactive.
